Among the data in PubChem BioAssay (EPA / NIEHS) are AC50 and outcome values, retold here.

“And” between values parts separate entries of the source, which are not always exact repeats. Equal values may be shown once. Inconclusive results are not listed. Some compounds were tested as several samples or in several runs, with calls that do not always agree. The source made the active and inactive calls. How the source made its calls, unless noted: active means hit-call score of the fitted dose curve at least 0.9, where 1 is the maximum; inactive means score below 0.9.

Assay [1] can be described thus: ATG_TCF_b_cat_CIS: Attagene CIS-FACTORIAL HepG2 Assay for human T-Cell-Factor with beta-catenin (TCF/b-cat) (AID 2282965). The note with it: HepG2 TCF/beta-catenin cis-reporter transcription, actives raise or lower the signal. The method in brief:
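HepG2 cells transiently transfected with cis-promoter-driven multiplexed reporter units; reporter mRNA measured 24 h after dosing by RT-PCR, FAM labelling, HpaI digestion and capillary electrophoresis. Bidirectional fitting relative to DMSO baseline.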

A short description of assay [2]: ATG_TGFb_CIS: Attagene CIS-FACTORIAL HepG2 Assay for human Transforming Growth Factor (TGF) (AID 2282967). The following applies: HepG2 Attagene CIS TGFb reporter, mRNA transcription; actives raise or lower the signal. The method in brief: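 After a 24-hour incubation with compound, transfected HepG2 cells were lysed for RNA; reporter cDNA was amplified, fluorescently end-labeled and separated by CE. DMSO served as baseline for bidirectional fits.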

Assay [3] in a line: ATG_VDRE_CIS: Attagene CIS-FACTORIAL HepG2 Assay for human Vitamin D Receptor Element (VDRE) (AID 2282968). The following applies: HepG2 VDRE cis-reporter transcription, actives raise or lower the signal. The gist of the method: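 Cell-based multiplexed reporter format in human liver HepG2 cells, 24 h post-dose. Fluorescence from capillary electrophoresis of reporter cDNA gives the signal, with DMSO as negative control and baseline.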

For assay [4], the target named is Estrogen receptor (Homo sapiens) (UniProt P03372). Kind of assay: ATG_ERa_TRANS: Attagene TRANS-FACTORIAL HepG2 Assay for human Estrogen Receptor alpha (ERa) (AID 2282970; active means hit-call score of the fitted dose curve at least 0.9, where 1 is the maximum). The note with it: HepG2 Attagene TRANS ERa GAL4 reporter, mRNA. The gist of the method:
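HepG2 cells transiently transfected with multiplexed GAL4-UAS reporter units read out chimeric NR-Gal4 activity. After 24 h compound exposure, reporter mRNA was quantified by RT-PCR, 6-FAM labeling, HpaI digestion and capillary electrophoresis, relative to DMSO.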

Assay [5] has as its target X-box-binding protein 1 (Homo sapiens) (UniProt P17861). The assay is described as follows: ATG_Xbp1_CIS: Attagene CIS-FACTORIAL HepG2 Assay for human X-box Binding Protein 1 (XBP1) (AID 2282972). The note with it: HepG2 XBP1 cis-element reporter, Attagene multiplex; actives raise or lower the signal. The method in brief:
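After a 24-hour chemical exposure of HepG2 cells carrying cis-regulated reporters, reporter mRNA levels are assessed. Quantification uses RT-PCR, 6-FAM labelling and capillary electrophoresis. Gain- or loss-of-signal is fitted against DMSO.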

Assay [6] is described as follows: ATG_GAL4_TRANS: Attagene TRANS-FACTORIAL HepG2 Assay for GAL4 (Internal Marker) (AID 2282976; active means hit-call score of the fitted dose curve at least 0.9, where 1 is the maximum). The following applies: HepG2 Attagene TRANS GAL4 internal marker reporter. The gist of the method: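 Background-control readout: GAL4-UAS reporter transcript in transiently transfected HepG2 cells after 24 h compound exposure. Measured by RT-PCR, 6-FAM primer extension, HpaI digest and capillary electrophoresis; gain-of-signal fit versus DMSO.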

The target in assay [7] is Estrogen-related receptor gamma (Homo sapiens) (UniProt P62508). The assay is described as follows: ATG_ERRg_TRANS: Attagene TRANS-FACTORIAL HepG2 Assay for human Estrogen-Related Receptor gamma (ERRg) (AID 2282977; active means hit-call score of the fitted dose curve at least 0.9, where 1 is the maximum;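 further: hits increase reporter signal over DMSO so potencies reflect activators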). The following applies: HepG2 Attagene TRANS reporter, ERRg transactivation. The gist of the method:
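HepG2 cells transiently transfected with multiplexed GAL4-UAS reporter units and chimeric NR-Gal4 constructs were exposed to test chemicals for 24 h. Reporter mRNA was measured by RT-PCR, 6-FAM primer extension, HpaI digestion and capillary electrophoresis; gain-of-signal versus DMSO.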

The target in assay [8] is Nuclear receptor subfamily 1 group I member 3 (Homo sapiens) (UniProt Q14994). The assay is described as follows: ATG_CAR_TRANS: Attagene TRANS-FACTORIAL HepG2 Assay for human Constitutive Androstane Receptor (CAR) (AID 2282969; active means hit-call score of the fitted dose curve at least 0.9, where 1 is the maximum;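 further: activators raise reporter mRNA above DMSO so AC50 marks induction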). The following applies: HepG2 Attagene TRANS-FACTORIAL CAR reporter. The method in brief: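 HepG2 cells transiently transfected with GAL4-UAS reporter units; TRANS format reads activity of exogenous chimeric NR-Gal4 protein. After 24 h dosing, reporter mRNA quantified by RT-PCR, 6-FAM labelling and capillary electrophoresis; gain of signal fitted against DMSO.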

The nature of assay [9]: ATG_M_19_TRANS: Attagene TRANS-FACTORIAL HepG2 Assay for M19 Transcription Factor (Internal Marker) (AID 2282974; active means hit-call score of the fitted dose curve at least 0.9, where 1 is the maximum). The note with it: HepG2 Attagene TRANS-FACTORIAL M19 internal marker reporter. The method in brief: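 Background-control readout: after 24 h chemical exposure of transfected HepG2 carrying GAL4-driven reporter units, RNA was reverse-transcribed, amplified, fluorescently labeled and sized by capillary electrophoresis; gain-of-signal fit against DMSO.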

Assay [10] can be described thus: ATG_TAL_CIS: Attagene CIS-FACTORIAL HepG2 Assay for human TAL Basal Promoter (AID 2282966).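 Further: background control endpoint measuring basal TAL promoter reporter mRNA not a specific factor.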 The note with it: HepG2 Attagene cis-factorial TAL promoter reporter; actives raise or lower the signal. The gist of the method: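 HepG2 cells transiently transfected with multiplexed cis-promoter reporter units, dosed 24 h. Reporter mRNA quantified by RT-PCR, 6-FAM labelling, HpaI digestion and capillary electrophoresis; TAL basal promoter serves as background control, fitted bidirectionally versus DMSO.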

Sequence of Nuclear receptor subfamily 1 group I member 3 (Homo sapiens) (Q14994 whole entry, looked up, the tested form may be a part): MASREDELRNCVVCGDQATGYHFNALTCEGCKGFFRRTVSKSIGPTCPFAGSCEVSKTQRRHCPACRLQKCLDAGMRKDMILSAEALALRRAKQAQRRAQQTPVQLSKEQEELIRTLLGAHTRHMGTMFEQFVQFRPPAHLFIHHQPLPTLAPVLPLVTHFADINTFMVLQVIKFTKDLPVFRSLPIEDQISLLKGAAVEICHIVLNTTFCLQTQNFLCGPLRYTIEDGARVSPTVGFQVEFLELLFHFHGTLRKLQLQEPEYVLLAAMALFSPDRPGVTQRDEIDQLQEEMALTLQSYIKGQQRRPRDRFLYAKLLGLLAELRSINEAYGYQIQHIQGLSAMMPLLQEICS
Sequence of X-box-binding protein 1 (Homo sapiens) (P17861 whole entry, looked up): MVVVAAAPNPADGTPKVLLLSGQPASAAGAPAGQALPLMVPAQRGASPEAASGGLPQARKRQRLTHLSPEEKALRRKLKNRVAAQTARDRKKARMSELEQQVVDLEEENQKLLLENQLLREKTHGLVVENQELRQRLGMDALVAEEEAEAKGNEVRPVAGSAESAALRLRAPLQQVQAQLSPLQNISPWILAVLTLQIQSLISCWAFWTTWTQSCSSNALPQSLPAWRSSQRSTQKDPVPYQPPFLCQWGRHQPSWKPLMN
Sequence of Estrogen receptor (Homo sapiens) (P03372 whole entry, looked up, the tested form may be a part): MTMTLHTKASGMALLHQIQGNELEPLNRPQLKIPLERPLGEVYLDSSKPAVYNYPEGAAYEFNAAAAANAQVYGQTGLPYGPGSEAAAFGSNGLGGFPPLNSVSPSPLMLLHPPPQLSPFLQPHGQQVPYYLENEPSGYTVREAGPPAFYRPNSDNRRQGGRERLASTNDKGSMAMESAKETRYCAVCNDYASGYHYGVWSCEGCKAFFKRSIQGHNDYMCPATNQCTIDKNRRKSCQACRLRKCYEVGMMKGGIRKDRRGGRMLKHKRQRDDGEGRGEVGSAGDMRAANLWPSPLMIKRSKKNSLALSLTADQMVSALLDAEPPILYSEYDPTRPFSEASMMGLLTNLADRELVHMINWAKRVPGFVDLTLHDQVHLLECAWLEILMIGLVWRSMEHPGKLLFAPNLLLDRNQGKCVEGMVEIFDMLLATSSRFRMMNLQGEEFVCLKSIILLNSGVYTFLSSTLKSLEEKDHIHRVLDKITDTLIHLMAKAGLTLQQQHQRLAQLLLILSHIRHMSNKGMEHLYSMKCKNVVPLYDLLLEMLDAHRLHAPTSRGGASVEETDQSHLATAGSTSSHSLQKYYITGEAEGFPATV
Sequence of Estrogen-related receptor gamma (Homo sapiens) (P62508 whole entry, looked up, the tested form may be a part): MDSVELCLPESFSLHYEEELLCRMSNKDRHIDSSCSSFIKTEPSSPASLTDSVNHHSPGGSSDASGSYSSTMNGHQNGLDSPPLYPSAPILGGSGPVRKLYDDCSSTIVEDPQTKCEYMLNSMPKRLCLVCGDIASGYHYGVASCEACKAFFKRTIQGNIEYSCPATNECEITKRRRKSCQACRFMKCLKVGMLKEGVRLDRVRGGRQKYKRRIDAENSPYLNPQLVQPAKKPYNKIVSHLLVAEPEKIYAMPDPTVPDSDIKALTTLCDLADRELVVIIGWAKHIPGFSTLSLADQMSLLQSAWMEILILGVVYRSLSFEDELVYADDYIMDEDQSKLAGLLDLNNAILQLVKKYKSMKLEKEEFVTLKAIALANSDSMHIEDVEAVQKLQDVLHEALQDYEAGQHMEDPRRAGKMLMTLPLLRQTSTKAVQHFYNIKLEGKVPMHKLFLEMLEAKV

As usually defined, the AC50 is the midpoint of the concentration-response curve, whichever way the signal moves. Consider `CCCCCCCCCCCCCC[N+](C)(C)C`, for which the AC50 in [1] was 17.2 µM (active) and 7.58 µM (active); in assay [5], 6.33 µM (active). The compound was classed as inactive in assay [2], in assay [3], in assay [4], in [5], in assay [6] and in assay [7].
In the case of `CCc1ccc(CCOc2ccc(CC3SC(=O)NC3=O)cc2)nc1` (configuration not stated), the result in assay [1], in assay [2], in [3], in assay [8], in assay [4] and in [6] was inactive.
`COc1cc(CCC(=O)CC(=O)CCc2ccc(O)c(OC)c2)ccc1O`: the outcome in assay [1], in assay [2], in [8], in assay [4], in [5] and in assay [7] was inactive. In addition, in assay [3], the AC50 was 13.7 µM (active).
Take `CC(C)(C)CC(C)(C)c1ccc(O)c(-n2nc3ccccc3n2)c1`: the call in assay [1], in [2] and in assay [5] was inactive. The AC50 in [3] is 6.7 µM (active); in assay [4], 26.8 µM (active).
On to `NC(=O)N(O)[C@@H]1C=C[C@H](Oc2cccc(Oc3ccc(F)cc3)c2)C1`, for which the AC50 in assay [1] was 33 µM (active); in [3], 26 µM (active); in assay [4] it was 11.2 µM (active). For the same compound, the compound was classed as inactive in assay [2], in assay [5] and in [7].
For the compound `CCCCCCCCCCCCc1ccccc1S(=O)(=O)O`, the call in assay [1], in [2], in assay [3], in [8], in assay [4] and in assay [5] was inactive.
Consider `CCCCCCCCC(=O)O`, for which the compound was classed as inactive in [1], in assay [2], in assay [4] and in [5].
Turning to `NCC(F)(F)C(F)(F)C(F)(F)C(F)(F)C(F)(F)C(F)(F)C(F)(F)F`, the compound was classed as inactive in [1], in assay [2], in assay [3], in assay [8], in assay [4] and in assay [5]. The call in assay [6] was inactive.
In the case of `Cc1cc(C)c(O)c(C)c1`, the call in assay [1], in assay [2], in [8] and in assay [9] was inactive. Further, the AC50 in assay [4] is 100 µM (active).
Regarding `CN1CCC[C@H]1c1cccnc1`, the result in assay [1], in assay [2], in [3] and in assay [8] was inactive. For the same compound, in assay [4], the AC50 was 61.2 µM (active).
With `CC1=C(/C=C/C(C)=C/C=C/C(C)=C/C(=O)O)C(C)(C)CCC1`, the AC50 in [1] is 23.7 µM (active) and 102 µM (active); in [3], 6.62 µM (active) and 11.9 µM (active). Also, the result in assay [2] was inactive.
For `COC(=O)CCCCC(=O)OC`, the outcome in assay [1], in assay [2], in [3], in [4], in [5] and in assay [6] was inactive.
Turning to `Oc1cccc(O)c1`, the result in [1], in assay [2], in assay [3], in [4], in [5] and in assay [9] was inactive. In addition, the compound was classed as inactive in assay [6] and in assay [7].
Take `CCCOC(=O)c1ccc(O)cc1`: the outcome in assay [1], in [2], in assay [3], in assay [8], in assay [6] and in assay [7] was inactive. Moreover, the AC50 was 139 µM (active) in assay [3]; 6.31 µM (active) and 20.8 µM (active) in assay [4].
Regarding `c1ccc2c(c1)ccc1ccccc12`, the result in assay [1], in assay [2], in assay [3], in [8] and in assay [4] was inactive.
Turning to `CCc1nn(C2CCCCC2)c2cc(C3(C#N)CCC(C(=O)O)CC3)ccc12` (configuration not stated), the AC50 is 52.3 µM (active) in [1] and 48.7 µM (active) in [3]. Moreover, the call in assay [2], in assay [4] and in assay [7] was inactive.
As to `OC1CCC(C2CCCCC2)CC1` (configuration not stated), the result in assay [1], in assay [10], in assay [2], in [3], in assay [5] and in assay [6] was inactive.
As to `CC#C[C@]1(O)CC[C@H]2[C@@H]3CCC4=CC(=O)CCC4=C3[C@@H](c3ccc(N(C)C)cc3)C[C@@]21C`, the AC50 in assay [1] was 11.3 µM (active) and 26.2 µM (active); in assay [2], 8.06 µM (active) and 26.5 µM (active). Further, the compound was called inactive in [2] and in [4].
As to `O=C(O)Cc1cc(I)c(Oc2cc(I)c(O)c(I)c2)c(I)c1`, the compound was classed as inactive in assay [1], in assay [2], in [4], in assay [5] and in [6]. The AC50 is 18.1 µM (active) and 23 µM (active) in [3]; 34.1 µM (active) in assay [5].
On to `C=C(C)C(=O)OCCC(F)(F)C(F)(F)C(F)(F)C(F)(F)C(F)(F)C(F)(F)F`, for which the compound was classed as inactive in assay [1], in assay [2], in assay [3], in assay [8] and in [6]. In addition, the AC50 in assay [4] is 38.4 µM (active) and 49.2 µM (active).
